# Assay outcomes from PubChem BioAssay.
# ADAM10 inh: inhibitors of human ADAM10. O14672. recombinant ADAM10, EDANS/DABCYL FRET peptide cleavage, 3 h. inhibition, % at 7 µM. 370,000 tested, 0.62% active. AID 720582;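 active means inhibition above a per-campaign cutoff equal to the mean of compounds falling between control-based bounds plus 3 SD, cut at about 20% in these data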;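 further: 0% = DMSO wells while the 100% control is not disclosed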
# GC-A act: GC-A (human) enzyme activation | HEK293 GC-A cells, cGMP TR-FRET, EC30 ANP; 0% at EC30 ANP, 100% saturating ANP | activation, % at 10 µM | 370,000 tested, 0.14% active; in the data active means activation above about 40%
# ADAM17 inh: ADAM17 inhibition, QFRET primary screen | recombinant ADAM17, EDANS/DABCYL FRET peptide cleavage | inhibition, % at 6.95 µM | 370,000 tested, 0.83% active | AID 720648;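 active means inhibition above the mean of compounds lying between control limits plus 3 SD, set per campaign, cut at about 8.5% in these data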;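 further: 0% = DMSO-only wells as the low control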
# Target sequence (P78536 215-824 limits assumed): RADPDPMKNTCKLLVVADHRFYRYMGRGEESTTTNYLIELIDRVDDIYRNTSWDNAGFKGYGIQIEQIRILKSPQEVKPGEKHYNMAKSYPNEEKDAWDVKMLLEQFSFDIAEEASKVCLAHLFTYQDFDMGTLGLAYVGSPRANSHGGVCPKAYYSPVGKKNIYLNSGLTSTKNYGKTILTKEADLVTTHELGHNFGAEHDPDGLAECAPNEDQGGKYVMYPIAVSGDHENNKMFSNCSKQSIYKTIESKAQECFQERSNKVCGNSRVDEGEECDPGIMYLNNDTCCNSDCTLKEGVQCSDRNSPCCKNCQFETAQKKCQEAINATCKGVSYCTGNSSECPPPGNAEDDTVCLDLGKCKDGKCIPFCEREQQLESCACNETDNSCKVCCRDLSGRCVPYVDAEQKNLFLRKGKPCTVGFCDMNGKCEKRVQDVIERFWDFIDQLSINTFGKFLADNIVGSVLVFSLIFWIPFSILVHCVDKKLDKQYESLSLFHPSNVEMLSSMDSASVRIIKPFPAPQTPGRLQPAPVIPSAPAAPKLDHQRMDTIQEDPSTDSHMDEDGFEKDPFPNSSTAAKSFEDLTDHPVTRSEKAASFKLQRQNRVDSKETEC
# NPR2 activator: GC-B (human) receptor activation | P20594 | HEK293-GC-B cells, CNP EC30, cGMP TR-FRET; 0% at EC30 CNP, 100% saturating CNP | activation, % at 10 µM | 370,000 tested, 0.11% active | AID 1920062;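 active means activation at 10 µM reaching about 35% in either raw or pattern-adjusted values, limit read from the data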
# ADAM10 counter: ADAM10 inhibition, counter-screen for ADAM17 exosite hits; shares compounds with ADAM17 inh; inhibition, % at 6.95 µM; AID 743256; recombinant ADAM10, EDANS/DABCYL FRET peptide cleavage, 3 h; 2,900 tested, 47% active;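 active means mean inhibition over the triplicate runs exceeds the activity threshold set in the earlier primary screen, cut at about 20% in these data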;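 further: 0% = DMSO wells and 100% = marimastat wells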
# ADAM17 confirm: human ADAM17 inhibition, confirmation | shares compounds with ADAM17 inh | 2,900 tested, 65% active | recombinant ADAM17, EDANS/DABCYL QFRET peptide cleavage | inhibition, % at 6.95 µM;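 active means mean inhibition across replicates above the hit cutoff set in the primary screen, cut at about 8.5% in these data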;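 further: 0% = DMSO wells and 100% = marimastat wells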
# Numbers without * were called inactive; . = no result given. Hits are enriched below; roughly 1.3% of the tested compounds scored in any of these assays.
SMILES,ADAM10 inh,GC-A act,ADAM17 inh,NPR2 activator,ADAM10 counter,ADAM17 confirm
CCOc1ccccc1NS(=O)(=O)c1ccc(-c2cnc(C3CC3)o2)cc1,7,-15,9.9*,-6,0,5
Cc1ccc(NC2=NC(c3ccc(F)cc3)n3c(nc(C)cc3=O)N2)c(C)c1 (centres undefined),-5,16,-1,20,.,.
Cc1cc(C)nc(NC(=O)C(c2ccccc2)c2ccccc2)c1,10,-25,6,-23,.,.
CCc1ccc(/C=N/NC(=O)c2cc(-c3ccccc3OC)nc3ccccc23)s1,8,2,9.2*,1,-30,5
COc1ccc(-c2ccc(-c3noc(-c4ccc(OC)c(OC)c4)n3)c(OC)n2)cc1,-13,-2,-5,4,.,.
CCCCC(=O)Nc1cccc(-c2csc(-c3ccccc3)n2)c1,17,-2,8.9*,0,22*,17*
CCCc1cc(C(=O)N2CCN(c3ccc(C(F)(F)F)cn3)CC2)sc1C,16,-8,12*,-5,21*,14*
O=C(COc1ccccc1Br)N1CCN(C(=O)c2cccs2)CC1,7,-4,8.8*,-4,13,9.3*
CNC(=O)c1[nH]cnc1C(=O)N[C@@H](CCCCNC(=O)OC(C)(C)C)C(=O)OC(C)(C)C,0,3,-3,5,.,.
Cc1ccc(OCC(=O)NNC(=O)c2ccc3c(=O)n4c(nc3c2)CCC4)cc1,-37,1,-10,2,.,.
Cc1cc(Cn2nnc(-c3ccc(Br)cc3)n2)cc(C)c1O,2,0,11*,-1,13,7
O=C(CCNS(=O)(=O)c1ccccc1C(F)(F)F)N1CCN(C(c2ccccc2)c2ccccc2)CC1,9,-7,8.9*,-8,30*,18*
C[C@H]1[C@@H](OC(=O)Nc2cc(Cl)ccc2Cl)CC[C@@]23CCCN2C(=O)CCC[C@@H]13,12,-9,2,-12,.,.
COc1ccc(Nc2oc(COc3ccc(Cl)cc3)nc2C#N)cc1,26*,4,13*,-9,31*,18*
CN(CCC1CCCCO1)C(=O)c1cc(COc2ccc(F)cc2F)on1 (centres undefined),-10,4,-1,-1,.,.
CCOc1ccc(-c2nc(CSCC(=O)NCC3CCCO3)c(C)o2)cc1 (centres undefined),7,0,6,-2,.,.
CCCCN(C(=O)C1CC(=O)N(c2ccc3c(c2)OCCO3)C1)c1c(N)n(CCC)c(=O)[nH]c1=O (centres undefined),-10,2,-6,2,.,.
N#CC1(Cc2ccccc2Cl)c2ccccc2C=CN1C(=O)c1ccccc1 (centres undefined),15,-5,11*,-1,14,9.3*
O=C(CSc1nc2cc(Cl)ccc2s1)Nc1cccc(S(=O)(=O)N2CCOCC2)c1,20,-2,11*,1,20*,10*
N/C(=N\N=C\c1ccc2c(c1)OCO2)c1nonc1N,20,0,9.8*,-1,11,6
N#CC1=C2CCCCC2(O)NC1=O (centres undefined),-12,3,-1,1,.,.
CC(CNC(=O)CCS(=O)(=O)c1ccc2c(c1)NC(=O)CO2)c1ccccc1 (centres undefined),0,1,-5,0,.,.
NC(Cc1ccc(F)cc1)c1csc(NC(=O)NC(c2ccccc2)c2ccccc2)n1 (centres undefined),12,-15,8.8*,-3,20*,9.3*
O=C(Nc1ccccc1Oc1ccccc1)c1cc([N+](=O)[O-])ccc1Cl,-3,-3,8.9*,1,0,3
CC(C)=CCc1c2c(c3occ(-c4ccc(O)c(O)c4)c(=O)c3c1O)C=CC(C)(C)O2,7,-10,11*,-6,13,8
